Rows were chosen to be rich in hits. Some 2.4% of all compounds tested hit in one or more screens of this group.
SENP8 block-1: human SENP8 protease inhibitors, primary screen, biochemical, fluorescence, Nedd8 protein substrate, uHTS. Sentrin-specific protease 8 (Homo sapiens), Q96LD8. actives 0.64% (n = 360,000). recombinant SENP8. inhibition, % at 20 µM. AID 602440, 2012; in the data active = inhibition mostly above about 40%, no sharp cut-off; inactive = mostly below about 27%
Target sequence (Q96LD8 whole entry, looked up): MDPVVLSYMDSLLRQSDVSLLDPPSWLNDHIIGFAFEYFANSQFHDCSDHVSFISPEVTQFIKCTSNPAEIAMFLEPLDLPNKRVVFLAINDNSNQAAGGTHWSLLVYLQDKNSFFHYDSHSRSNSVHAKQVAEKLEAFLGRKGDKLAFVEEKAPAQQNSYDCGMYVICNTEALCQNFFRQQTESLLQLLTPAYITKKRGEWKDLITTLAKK
SENP6 block: SENP6 protease inhibitors, primary screen, biochemical, luminescence, uHTS; actives 1.8% (n = 330,000); Recombinant SENP6 catalytic domain, aminoluciferin luminescence; inhibition, % at 10 µM; Sentrin-specific protease 6 (Homo sapiens), Q9GZR1; AID 2599, 2010;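 active = inhibition above about 50% at the single tested dose, limit read from the data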;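 note: plate controls were DMSO wells with enzyme for no effect and DMSO wells lacking enzyme for full effect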
Platelet DG rel: inhibitors of platelet dense granule secretion, primary screen, cell-based, MLPCN, human platelets | actives 0.22% (n = 300,000) | human platelet-rich plasma, SFLLRN dense granule ATP release, luminescence | inhibition, %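 (compounds screened at 7.5 µM in platelet-rich plasma)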;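 active = mean replicate score, as percent of positive control, at or above 50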
SENP7 inh: SENP7 protease inhibitors, primary screen, biochemical, luminescence, uHTS. actives 1.5% (n = 330,000). inhibition, % at 5 µM. AID 434973, 2010. Sentrin-specific protease 7 (Homo sapiens), Q9BQF6. recombinant SENP7, Z-RLRGG-aminoluciferin luminescence, 40 min;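 active = inhibition above about 50% at the single test dose, limit read from the data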;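 note: plate controls were DMSO with enzyme for no effect and no enzyme buffer wells for full effect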
SENP8 block-2: SENP8 protease inhibitors, primary screen, biochemical, luminescence; purified SENP8, Z-RLRGG-aminoluciferin cleavage; actives 1.2% (n = 330,000); inhibition, % at 10 µM; in the data active = inhibition above about 50%
SENP8 confirm: SENP8 protease inhibitors, retest, confirmation, biochemical, luminescence, single concentration; actives 40% (n = 6,200); AID 488912, 2010; Recombinant SENP8, Z-RLRGG-aminoluciferin luminescence, 60 min; inhibition, % at 12.5 µM; shares compounds with SENP7 inh;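 active = mean inhibition across replicates above about 50%, limit read from the data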
SENP6 confirm: SENP6 protease inhibitors, confirmation, biochemical, luminescence, single concentration; inhibition, % at 12.5 µM; actives 58% (n = 6,200); shares compounds with SENP7 inh; recombinant SENP6, Z-RLRGG-aminoluciferin luminescence
SENP7 conf: SENP7 protease inhibitors, retest, confirmation, biochemical, luminescence, single concentration; shares compounds with SENP7 inh; recombinant SENP7, Z-RLRGG-aminoluciferin luminescence, 40 min; inhibition, % at 12.5 µM; actives 69% (n = 6,200)
Casp3 SENP sel: caspase-3 protease inhibitors, confirmation, selectivity assay for SENP inhibitor project, biochemical, single concentration | AID 488918, 2010 | shares compounds with SENP7 inh | purified caspase-3, Z-DEVD-aminoluciferin luminescence, 60 min | inhibition, % at 12.5 µM | actives 60% (n = 6,200);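 active = mean inhibition above about 50%, limit read from the data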;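 note: plate controls were enzyme with DMSO for no effect and wells without caspase-3 for full effect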
Target sequence (P42574 28-227 limits assumed): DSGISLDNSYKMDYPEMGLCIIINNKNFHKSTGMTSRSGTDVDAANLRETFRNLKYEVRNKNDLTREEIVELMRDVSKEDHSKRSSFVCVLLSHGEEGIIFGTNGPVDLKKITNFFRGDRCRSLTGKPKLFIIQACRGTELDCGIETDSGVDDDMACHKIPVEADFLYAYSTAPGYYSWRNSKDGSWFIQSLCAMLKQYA
Luc interf: luminescence interference (SENP counter-screen). shares compounds with SENP7 inh. Pre-incubated SENP8/Z-RLRGG-aminoluciferin, luciferase luminescence interference. inhibition, % at 12.5 µM. actives 39% (n = 6,200). AID 488919;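 active = mean inhibition above about 50% when retested at one dose, limit read from the data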;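 note: plate controls were DMSO wells with completed reaction for no effect and substrate without enzyme for full effect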
Starred values were filed as active, the others as inactive; . = no result given.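 Rule for the calls, unless noted: active = mean inhibition above about 50% in the one-dose retest (limit read from the data); inactive = the rest.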

SMILES | SENP8 block-1 | SENP6 block | Platelet DG rel | SENP7 inh | SENP8 block-2 | SENP8 confirm | SENP6 confirm | SENP7 conf | Casp3 SENP sel | Luc interf
Nc1ncnc2c1ncn2C1OC(CO)C2OC21 (configuration not stated) | 4 | . | . | . | . | . | . | . | . | .
COc1ccc2oc(C)c(C(=O)c3ccc(C)cc3)c2c1 | -2 | 9 | -2 | 3 | 4 | . | . | . | . | .
CCOC(=O)c1cn2nc(N3CCCCC3)ccc2n1 | -305 | 72* | 2 | 71* | 68* | 72* | 72* | 93* | 89* | 78*
CCOc1ccc(N2CC(C(=O)N3CCN(C(=O)c4ccco4)CC3)CC2=O)cc1 (configuration not stated) | 6 | -14 | -13 | 2 | 2 | . | . | . | . | .
O=c1oc(C2(O)CCCCC2)cc2ccc(-c3ccc4[nH]ccc4c3)cc12 | -360 | 12 | . | 53* | 10 | -12 | -4 | -5 | 5 | 1
COc1cccc(C(=O)O/N=C(\N)c2ccncc2)c1 | 7 | -1 | 8 | 67* | 43 | 47 | 44 | 78* | 83* | 59*
O=C(CNC(=O)c1ccc(Cl)cc1Cl)Nc1ccc(F)cc1 | 20 | 4 | -3 | 4 | 5 | . | . | . | . | .
COC(=O)c1ccc(/C=N/Nc2nc3ccccc3[nH]2)cc1 | -107 | -3 | 7 | -9 | -20 | . | . | . | . | .
O=C(CCCN1C(=O)/C(=C/c2ccccc2Cl)SC1=S)N1CCCC1 | 22 | 74* | -5 | 68* | 84* | 85* | 84* | 88* | 61* | 28
O=C(Nc1nc2ccc(S(=O)(=O)N3CCCC3)cc2s1)c1cccs1 | -301 | 26 | 3 | 1 | -7 | . | . | . | . | .
CC1=NN(C(N)=S)C(=O)C1N=Nc1c(Br)cc(Br)cc1Br (configuration not stated) | 18 | 85* | 9 | 0 | 74* | 1 | 82* | 90* | 51* | 58*
Cc1cc(N=Nc2ccc(Cl)cc2)cc(CN2CCOCC2)c1O | 19 | -8 | -1 | -8 | -13 | . | . | . | . | .
COc1ccc2oc(=O)c(C(=O)Nc3ccccc3C)cc2c1 | -12 | 65* | -1 | 74* | 47 | 38 | 36 | 45 | 50* | 11
O=C(NC1(O)C(=O)c2ccccc2C1=O)c1c(Cl)cccc1Cl | 97* | 65* | -3 | 60* | 64* | 67* | 86* | 75* | 9 | 6
COC(=O)C(C(=O)OC)c1ncccc1NS(=O)(=O)c1ccc(C)cc1 | 13 | . | . | . | . | . | . | . | . | .
O=C(Cc1noc2ccccc12)Nc1ccc2ccccc2c1 | 10 | -6 | 2 | -9 | -4 | . | . | . | . | .
CC1(c2ccccc2Br)NC(=O)N(CC(=O)N2CCc3ccccc3C2)C1=O (configuration not stated) | 14 | 2 | . | 4 | 2 | . | . | . | . | .
O=C(Cc1cccc(NC(=O)C2CCN(C(=O)C3CC3)CC2)c1)Nc1cccc(C(=O)N2CCCCC2)c1 | 11 | . | . | . | . | . | . | . | . | .
Cc1nc2ccc(NC(=O)c3sccc3C)cc2s1 | 16 | 85* | 10 | 69* | 60* | 71* | 71* | 90* | 81* | 73*
COc1ccc(/C=C/C(=O)NC(=S)N2CCOCC2)cc1 | -2 | 70* | 8 | 70* | 46 | 62* | 56* | 83* | 80* | 67*
CNS(=O)(=O)c1cc(Nc2ncnc3sccc23)ccc1C | -24 | 13 | 4 | -3 | 6 | . | . | . | . | .
COc1cc(OC)cc(-c2nc3cc(C)ccc3o2)c1 | -39 | 97* | 10 | 98* | 94* | 95* | 97* | 101* | 94* | 93*
CCN(CC)C(=S)SCC(=O)Nc1ncc2c(n1)CCCC2=O | 30 | -10 | 7 | 12 | -13 | . | . | . | . | .
CC(C)CC(=O)Nc1ccccc1N1CCCC1 | 19 | -22 | 7 | -5 | -7 | . | . | . | . | .
CCOC(=O)C1CCN(Cc2cnc(Oc3ccc(C(C)(C)C)cc3)s2)CC1 | 12 | 4 | -1 | 102* | 1 | 3 | 0 | 1 | 1 | -2
SMILES | SENP8 block-1 | SENP6 block | Platelet DG rel | SENP7 inh | SENP8 block-2 | SENP8 confirm | SENP6 confirm | SENP7 conf | Casp3 SENP sel | Luc interf
O=C(O)c1cc(N=Cc2c(O)c3ccccc3oc2=O)ccc1O | -282 | 94* | 6 | 91* | 74* | 93* | 86* | 101* | 38 | 95*
CCOc1c(Cl)cc(C(=O)Nc2cccc(C(=O)O)c2)cc1Cl | 5 | 95* | 2 | 88* | 92* | 95* | 96* | 101* | 54* | 96*
S=C(Nc1ccc(-c2nc3ccccc3[nH]2)cc1)Nc1cccnc1 | -304 | 65* | -2 | 41 | 23 | 17 | 9 | 34 | 45 | 23
O=C(Oc1ccc2c(c1)OCO2)c1ccc(F)cc1Cl | 8 | 91* | 2 | 88* | 75* | 73* | 84* | 97* | 77* | 75*
O=C1Nc2ccccc2CCc2ccccc21 | 5 | -4 | . | 7 | -5 | . | . | . | . | .
O=C(O)COc1ccccc1/C=N/NC(=O)CSc1nc2ccccc2n1Cc1ccccc1 | 14 | -1 | 3 | 9 | -3 | . | . | . | . | .
c1ccc(-c2ncc(-c3ccn[nH]3)s2)cc1 | -387 | 91* | 13 | 91* | 83* | 84* | 85* | 98* | 87* | 59*
Cc1csc(NC(=O)c2cc3ccccc3o2)n1 | -64 | 85* | . | 90* | 79* | 86* | 82* | 97* | 90* | 86*
Cc1ccc2nc(/C(C#N)=C/c3ccccc3C(=O)O)[nH]c2c1 | -410 | 2 | 0 | 4 | -1 | . | . | . | . | .
O=C(NCCC1=CCCCC1)c1cc(-c2ccncc2)nc2ccccc12 | 24 | -11 | 1 | 5 | 3 | . | . | . | . | .
CC(C)C(C)NC(=O)COC(=O)c1cc(S(=O)(=O)N(C)C)ccc1N1CCCC1 (configuration not stated) | . | -1 | 6 | -1 | -3 | . | . | . | . | .

Screening data: PubChem, several laboratories
